Assay [1] is described as follows: Nuclear factor erythroid 2-related factor 2/antioxidant responsive element (Nrf2/ARE) small molecule agonists: qHTS cell viability counter screen in human keratinocytes (AID 1919968; active = well fitted curve in the direction sought with a large enough effect in the repeat runs; an effect the other way counts as inactive or inconclusive; note: nearly all actives have a fitted effect of over 55% in size). An outline of the steps:
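CellTiter-Fluor fluorescence, read 1 h after reagent, gave viability in the same wells as the ARE-luciferase assay. KeratinoSens cells (1,500/well) had 23 h compound exposure at 37 C/5% CO2 following 5 h plating.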
In general terms: Quantitative high-throughput screening tests each substance at several concentrations.

Assay [2] is described as follows: Nuclear factor erythroid 2-related factor 2/antioxidant responsive element (Nrf2/ARE) small molecule agonists: luciferase reporter gene qHTS assay in human keratinocytes (AID 1919969). Note: nearly all actives have a fitted effect of over 35% in size. Note: potency is the fitted concentration of half-maximal effect. A general note: In a reporter assay the amount or activity of a reporter protein is the signal.
In assay [3] the target is Gonadotropin-releasing hormone receptor (Homo sapiens) (UniProt P30968). Nature of the assay: Human gonadotropin-releasing hormone receptor (GnRHR) small molecule agonists, calcium flux assay in GnRHR-HEK293 cells (AID 1920063). Note: nearly all actives have a fitted effect of over 35% in size. Put shortly:
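Agonist mode: compounds at 15 concentrations, in triplicate, went onto calcium dye-loaded GnRHR-HEK293 cells. Intracellular calcium was then followed as 480/540 nm fluorescence at 1 s intervals over 3 min.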
For orientation: Calcium assays in cells follow changes in intracellular calcium, usually with a dye or a luminescent sensor.

The target of assay [4] is KiSS-1 receptor (Homo sapiens) (UniProt Q969F8). The experiment in a line: Human kisspeptin (KISS1R) small molecule agonists, calcium flux assay in KISS1R-HEK293 cells (AID 1920064; active = well fitted curve in the direction sought with a large enough effect in the repeat runs; an effect the other way counts as inactive or inconclusive). An outline of the steps: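 Agonist mode: intracellular calcium rise tracked at 1 s intervals over 3 min (480/540 nm) immediately after compound addition to dye-loaded KISS1R-HEK293 stable cells. Each compound tested at 15 concentrations in triplicate.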
Sequence of KiSS-1 receptor (Homo sapiens) (Q969F8 whole entry, looked up): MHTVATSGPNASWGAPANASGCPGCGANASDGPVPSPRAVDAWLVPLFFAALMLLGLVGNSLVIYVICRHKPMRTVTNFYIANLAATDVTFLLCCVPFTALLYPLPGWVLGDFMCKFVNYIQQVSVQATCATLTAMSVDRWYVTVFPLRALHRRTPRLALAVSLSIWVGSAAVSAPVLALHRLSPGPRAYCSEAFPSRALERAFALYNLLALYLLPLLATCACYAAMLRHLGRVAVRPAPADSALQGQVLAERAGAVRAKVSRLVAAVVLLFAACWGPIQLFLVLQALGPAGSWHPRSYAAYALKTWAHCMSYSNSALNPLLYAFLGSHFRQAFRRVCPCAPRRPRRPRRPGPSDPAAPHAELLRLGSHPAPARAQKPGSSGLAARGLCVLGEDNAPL

The nature of assay [5]: G protein-coupled receptor (GPCR) small molecule agonists, calcium flux assay: HEK293 wild type cell line counter screen (AID 1920065). An outline of the steps:
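Calcium flux counter screen: compound added in agonist mode at 15 concentrations in triplicate to dye-loaded parental HEK293 cells. Fluorescence (480/540) read kinetically for 3 min; ATP served as positive control.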

A short description of assay [6]: p53 small molecule agonists, cell-based qHTS assay with human liver microsomes: qHTS cell viability counter screen (AID 1963579). Note: nearly all actives have a fitted effect of over 45% in size. Note: potency is the fitted concentration of half-maximal effect. An outline of the steps:
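HLM-supplemented (0.5 mg/mL final) and NADPH-supplemented (0.5 mg/mL final) p53RE-bla cultures, 4,000 cells per well, were dosed with compounds in DMSO for 16 h at 37 C; luminescent ATP detection (CellTiter-Glo, 30 min, room temperature) quantified surviving cells.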

A short description of assay [7]: p53 small molecule agonists, cell-based qHTS assay with rat liver microsomes: qHTS cell viability counter screen (AID 1963580). Note: nearly all actives have a fitted effect of over 45% in size. An outline of the steps:
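Cytotoxicity counter screen: intracellular ATP measured by CellTiter-Glo luminescence in the same wells as the beta-lactamase reporter read, on HCT-116 p53RE-bla cells exposed 16 h at 37 C to compounds with rat liver microsomes and NADPH, each 0.5 mg/mL final.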

A short description of assay [8]: p53 small molecule agonists, cell-based qHTS assay: qHTS cell viability counter screen (AID 1963581). Note: nearly all actives have a fitted effect of over 45% in size. An outline of the steps:
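Counter screen read by CellTiter-Glo luminescence (ATP content, 30 min at room temperature), run in the same wells as the beta-lactamase reporter read. HCT-116 p53RE-bla cells saw compounds for 16 h at 37 C.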

The target in assay [9] is 5-hydroxytryptamine receptor 2A (Homo sapiens) (UniProt P28223). Nature of the assay: 5-hydroxytryptamine receptor 2A (HTR2A) small molecule antagonists, cell-based qHTS assay (AID 1963586). Note: nearly all actives have a fitted effect of over 45% in size. Note: potency is the fitted concentration of half-maximal effect. Put shortly:
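CHO cells stably expressing human HTR2A were plated for 18 h at 37 C, then loaded with calcium dye for 1 h. Compounds were preincubated 5 min at room temperature before DOI (4 nM solution) was added. Kinetic fluorescence was read for 3 min.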

For assay [10], the target named is Muscarinic acetylcholine receptor M1 (Homo sapiens) (UniProt P11229). The experiment in a line: Cholinergic receptor muscarinic 1 (CHRM1) small molecule antagonists, cell-based qHTS assay (AID 1963588). Note: nearly all actives have a fitted effect of over 40% in size. An outline of the steps: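 Compounds were tested at 15 concentrations in three independent runs. Dye-loaded CHRM1-CHO cells were exposed 5 min at room temperature before stimulation by acetylcholine added at 50nM. Intracellular calcium was read kinetically on FDSS for 3 min.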
Sequence of Muscarinic acetylcholine receptor M1 (Homo sapiens) (P11229 whole entry, looked up): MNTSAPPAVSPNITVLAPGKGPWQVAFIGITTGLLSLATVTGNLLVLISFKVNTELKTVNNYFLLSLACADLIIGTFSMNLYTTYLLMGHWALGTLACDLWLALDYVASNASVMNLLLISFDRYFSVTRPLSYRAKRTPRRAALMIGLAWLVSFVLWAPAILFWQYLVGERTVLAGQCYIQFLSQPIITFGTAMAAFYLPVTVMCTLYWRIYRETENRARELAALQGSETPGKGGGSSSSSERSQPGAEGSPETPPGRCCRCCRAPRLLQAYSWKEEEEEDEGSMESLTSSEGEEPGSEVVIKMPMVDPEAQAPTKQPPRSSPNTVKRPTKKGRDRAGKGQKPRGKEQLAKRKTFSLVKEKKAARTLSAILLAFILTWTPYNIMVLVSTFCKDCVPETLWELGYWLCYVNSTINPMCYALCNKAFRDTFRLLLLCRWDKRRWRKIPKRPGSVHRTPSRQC

Assay [11] has the same target. The experiment in a line: Cholinergic receptor muscarinic 1 (CHRM1) small molecule agonists, cell-based qHTS assay (AID 1963589). Note: nearly all actives have a fitted effect of over 35% in size. Put shortly: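 Agonist-mode calcium-flux screen: compounds at 15 concentrations, three independent runs, were pin-transferred onto dye-loaded human CHRM1-CHO cells. Fluorescence was then recorded kinetically every second over minutes.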

Assay [12] deals with Beta-2 adrenergic receptor (Homo sapiens) (UniProt P07550). The experiment in a line: Adrenergic beta2 receptor (ADRB2) small molecule antagonists, cell-based qHTS assay (AID 1963592). Note: series mostly up to about 92 µM; nearly all actives have a fitted effect of over 50% in size. An outline of the steps:
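Assay format: CHO-ADRB2 cells, 18-20hr seeding at 37C/5% CO2, then compound plus 1nM isoproterenol agonist mix for 0.5hr RT. Homogeneous time-resolved fluorescence cAMP detection after 1hr, expressed as 665/615 nm ratio.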

Assay [13] shares this target. Nature of the assay: Adrenergic beta2 receptor (ADRB2) small molecule agonists, cell-based qHTS assay (AID 1963593).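 Note: CHO cells stably overexpressing human ADRB2.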 Put shortly: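 CHO cells stably over-expressing ADRB2 were plated overnight at 37C, then dosed with compounds plus a stimulation mix containing 100uM IBMX and 25uM Ro-20-1724 for 0.5hr at room temperature. cAMP was measured by HTRF competition, 1hr.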

In assay [14] the target is D(2) dopamine receptor (Homo sapiens) (UniProt P14416). Nature of the assay: Dopamine D2 receptor (DRD2) small molecule agonists, cell-based qHTS assay (AID 1963594). Note: nearly all actives have a fitted effect of over 35% in size. An outline of the steps: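 HEK293 cells stably expressing human DRD2, pre-treated with PDE inhibitor Ro20-1724 (0.1 mM final) and compound 10 min at room temperature, then stimulated with NKH477 (200nM […]) for 30 min. cAMP read by HTRF (665/620 nm).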
Sequence of D(2) dopamine receptor (Homo sapiens) (P14416 whole entry, looked up): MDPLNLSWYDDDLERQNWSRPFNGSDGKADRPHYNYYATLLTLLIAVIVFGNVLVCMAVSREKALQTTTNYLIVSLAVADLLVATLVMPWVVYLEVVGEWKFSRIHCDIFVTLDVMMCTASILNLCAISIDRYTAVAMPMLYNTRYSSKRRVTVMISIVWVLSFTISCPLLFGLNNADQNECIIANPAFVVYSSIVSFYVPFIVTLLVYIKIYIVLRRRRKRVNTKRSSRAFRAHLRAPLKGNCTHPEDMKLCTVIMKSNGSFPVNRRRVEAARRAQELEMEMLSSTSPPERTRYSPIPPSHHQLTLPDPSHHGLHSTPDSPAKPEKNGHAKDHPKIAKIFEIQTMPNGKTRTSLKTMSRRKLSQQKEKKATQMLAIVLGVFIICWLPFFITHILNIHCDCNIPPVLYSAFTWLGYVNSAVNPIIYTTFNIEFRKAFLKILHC

Assay [15] has the same target. The experiment in a line: Dopamine D2 receptor (DRD2) small molecule antagonists, cell-based qHTS assay (AID 1963595; active = well fitted inhibition curve with a large enough effect in the signal ratio in the repeat runs, with a control signal flat; the % refers to the signal ratio). Put shortly: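 Readout: HTRF cAMP, cAMP-d2 competing with cellular cAMP for anti-cAMP cryptate, read after 1 h. Cells: DRD2-HEK293. Conditions: 0.1 mM Ro20-1724, 12 nM quinpirole, 200 nM NKH477, 30 min RT.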
The target in assay [16] is 5-hydroxytryptamine receptor 2A (Homo sapiens) (UniProt P28223). Nature of the assay: 5-hydroxytryptamine receptor 2A (HTR2A) small molecule agonists, cell-based qHTS assay (AID 1963587). Note: nearly all actives have a fitted effect of over 30% in size. Note: potency is the fitted concentration of half-maximal effect. Put shortly:
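CHO cells stably expressing human HTR2A, plated 18 h, loaded with calcium dye 1 h at 37 C. Agonist mode: compounds added and intracellular calcium fluorescence recorded kinetically for 2 min at 1 sec intervals.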

Assay [17] is described as follows: cAMP Responsive Elements (CRE) small molecule agonists, cell-based qHTS assay (AID 1963590). An outline of the steps: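 Agonist mode: compound added to CRE-bla HEK 293T cells (2,000/well, 18 h after plating) for 3 h at 37 C/5% CO2. Reporter activity detected via FRET beta-lactamase substrate, 2 h room-temperature loading.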
A short description of assay [18]: cAMP Responsive Elements (CRE) small molecule antagonists, cell-based qHTS assay (AID 1963591; active = well fitted inhibition curve with a large enough effect in the signal ratio in the repeat runs, not every such curve was filed as active; the % refers to the signal ratio). Put shortly:
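Antagonist mode: compounds are added alongside the adenylyl cyclase activator NKH477 (0.25 uM final) to CRE-bla HEK293T cells for 3 h. LiveBLAzer FRET substrate, 2 h at room temperature, reports bla expression.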

Assay [19] in a line: p53 small molecule agonists, cell-based qHTS assay (AID 1963582; active = well fitted activation curve with a large enough effect in the signal ratio in the repeat runs, not every such curve was filed as active; the % refers to the signal ratio; note: potency is the fitted concentration of half-maximal effect). An outline of the steps:
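Read-out is beta-lactamase FRET fluorescence after 2 h at room temperature with LiveBLAzer B/G substrate. p53 response element-bla cells were treated 16 h at 37 C with compounds in DMSO, added 5 h after seeding.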

The structures appear in SMILES notation. “And” between values parts separate entries of the source, which are not always exact repeats. Equal values may be shown once. Results filed as inconclusive are left out. The source holds several records for some structures; these can differ, active in one and inactive in another. The source made the active and inactive calls. Unless noted, calls come from the whole dose curve.

Sequence of Gonadotropin-releasing hormone receptor (Homo sapiens) (P30968 whole entry, looked up): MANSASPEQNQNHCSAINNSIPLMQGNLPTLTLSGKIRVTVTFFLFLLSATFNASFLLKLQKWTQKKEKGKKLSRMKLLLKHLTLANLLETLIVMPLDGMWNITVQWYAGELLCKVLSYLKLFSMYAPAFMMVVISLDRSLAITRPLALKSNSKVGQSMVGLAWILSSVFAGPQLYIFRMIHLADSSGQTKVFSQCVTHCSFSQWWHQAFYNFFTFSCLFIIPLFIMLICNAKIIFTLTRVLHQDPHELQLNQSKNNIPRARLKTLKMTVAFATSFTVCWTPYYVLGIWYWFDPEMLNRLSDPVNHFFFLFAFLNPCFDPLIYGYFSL
Sequence of 5-hydroxytryptamine receptor 2A (Homo sapiens) (P28223 whole entry, looked up): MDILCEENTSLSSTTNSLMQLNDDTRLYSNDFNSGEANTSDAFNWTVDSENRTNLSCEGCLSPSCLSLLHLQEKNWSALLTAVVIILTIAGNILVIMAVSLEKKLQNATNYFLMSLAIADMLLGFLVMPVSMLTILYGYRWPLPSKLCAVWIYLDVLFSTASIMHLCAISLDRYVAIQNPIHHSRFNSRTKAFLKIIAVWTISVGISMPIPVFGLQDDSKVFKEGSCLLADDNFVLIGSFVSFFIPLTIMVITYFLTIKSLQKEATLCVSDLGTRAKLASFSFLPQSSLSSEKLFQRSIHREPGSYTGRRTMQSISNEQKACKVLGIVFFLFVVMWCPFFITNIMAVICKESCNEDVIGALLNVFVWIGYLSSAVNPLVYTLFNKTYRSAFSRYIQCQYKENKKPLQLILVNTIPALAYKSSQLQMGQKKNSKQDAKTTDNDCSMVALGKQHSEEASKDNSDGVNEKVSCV
Sequence of Beta-2 adrenergic receptor (Homo sapiens) (P07550 whole entry, looked up): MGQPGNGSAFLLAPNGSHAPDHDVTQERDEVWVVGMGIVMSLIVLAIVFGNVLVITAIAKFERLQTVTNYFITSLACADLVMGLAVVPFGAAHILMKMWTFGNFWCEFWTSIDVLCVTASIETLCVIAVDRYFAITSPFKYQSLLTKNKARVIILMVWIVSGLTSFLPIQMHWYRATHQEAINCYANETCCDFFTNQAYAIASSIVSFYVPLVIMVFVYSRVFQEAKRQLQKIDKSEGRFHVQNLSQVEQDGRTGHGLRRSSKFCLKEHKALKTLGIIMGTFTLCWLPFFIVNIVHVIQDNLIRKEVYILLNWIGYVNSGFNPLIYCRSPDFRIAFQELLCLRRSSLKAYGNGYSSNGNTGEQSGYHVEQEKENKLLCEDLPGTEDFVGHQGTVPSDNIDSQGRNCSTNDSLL

For `CC/C=C\C/C=C\C/C=C\CCCCCCCC(=O)O`, the Potency entry in assay [1], in assay [3], in [4], in assay [5], in assay [7] and in assay [8] was “inactive” throughout. Further, the Potency result in [9], in assay [10], in assay [11], in assay [12], in assay [13] and in assay [14] was “inactive” throughout. Besides, in assay [15], the Potency entry is “inactive”. Also, the Potency in assay [2] was 60.6 µM (active) and 54.5 µM (active); in assay [6], “inactive and 20.4 µM (active)”.

As for `CCCCCCCO`, the Potency entry in [1], in assay [3], in [4], in assay [5], in assay [6] and in assay [7] was “inactive” throughout. Further, the Potency entry in [8], in [16], in [10], in assay [11], in assay [17] and in assay [18] was “inactive” throughout. Besides, the Potency result in [12], in [13], in [14] and in assay [15] was “inactive” each time. For the same compound, in assay [2], the Potency result was “inactive and 61.1 µM (active)”.

As for `N[C@@H](Cc1c[nH]c2ccc(O)cc12)C(=O)O`, the Potency result in assay [1], in [2], in [3], in assay [4], in assay [5] and in [6] was “inactive” in each case. In addition, the Potency entry in assay [7], in [8], in assay [10], in assay [11], in assay [17] and in assay [18] was “inactive” throughout. The Potency entry in assay [12], in assay [14] and in assay [15] was “inactive” each time. Further, the Potency in assay [9] is 364 nM (active) and 6.5 µM (active); in assay [16], 599 nM (active) and 8.49 µM (active).

As for `CN1Cc2c(N)cccc2C(c2ccccc2)C1` (configuration not stated), the Potency result in assay [1], in [2], in assay [3], in assay [4], in assay [5] and in assay [6] was “inactive” in each case. Besides, the Potency entry in assay [7], in assay [8], in assay [16], in assay [11], in assay [17] and in assay [18] was “inactive” in each case. For the same compound, the Potency entry in [12], in assay [13], in [14] and in assay [15] was “inactive” each time. Also, the Potency in [9] is 14.9 µM (active).

For `CC(C)OC(=O)C(C)(C)Oc1ccc(C(=O)c2ccc(Cl)cc2)cc1`, the Potency result in assay [1], in assay [3], in assay [4], in assay [5], in [6] and in [7] was “inactive” throughout. In addition, the Potency result in assay [8], in assay [17], in [18] and in [12] was “inactive” throughout. For the same compound, in [2], the Potency was 61.1 µM (active) and inactive.

Regarding `CC(C)c1ccc(S(=O)(=O)O)cc1`, the Potency result in [1], in [2], in [3], in assay [4], in assay [5] and in assay [6] was “inactive” each time. In addition, the Potency entry in assay [7], in [8], in [9], in [16], in assay [10] and in [11] was “inactive” each time. The Potency result in assay [17], in [18], in [13] and in [15] was “inactive” in each case.

Consider `CCN(CC)c1ccc2c(C)cc(=O)oc2c1`, for which the Potency result in [1], in assay [2], in assay [3], in assay [4], in [5] and in assay [6] was “inactive” throughout. Moreover, the Potency result in assay [7], in assay [9], in [16], in assay [10], in [11] and in assay [12] was “inactive” in each case. The Potency result in assay [13] and in assay [14] was “inactive” in each case. The Potency in [19] is 25.9 µM (active) and 32.4 µM (active).

On to `OC[C@H]1O[C@@](CO)(O[C@H]2O[C@H](CO)[C@@H](O)[C@H](O)[C@H]2O)[C@@H](O)[C@@H]1O`, for which the Potency entry in [1], in assay [2], in [3], in [4], in assay [5] and in assay [6] was “inactive” in each case. In addition, the Potency result in assay [8], in assay [9], in assay [16], in assay [11], in [17] and in assay [18] was “inactive” in each case. The Potency entry in [14] and in assay [15] was “inactive” throughout.

(Values after PubChem BioAssay (Tox21).)
